We go through 65 compounds from the antibiotic and cytotoxicity screens of Wong et al. (2023).

Hit rate of the full screen: of about 39,000 compounds, about 3,300 (8.5%) were called active. The list comes from a sample in which actives are over-represented; it also holds similar structures and randomly drawn compounds.

For this assay, the system named is HepG2. In words: cytotoxicity call (relative viability < 0.9). The note with it: 10 µM.
On to `C[C@@H]1CCCCO[C@H](CN(C)Cc2ccc(C(F)(F)F)cc2)[C@@H](C)CN([C@@H](C)CO)C(=O)c2cc(NS(=O)(=O)c3cccs3)ccc2O1`, for which the cytotoxicity call is “inactive”.
The entry for `O=S(=O)(NCC[C@H]1CC[C@@H](NS(=O)(=O)c2ccccc2Cl)[C@H](CO)O1)c1ccc(F)cc1` is “inactive”.
With `CCCNC(=O)COc1cccc([C@@H](CCc2ccc(OC)c(OC)c2)OC(=O)[C@@H]2CCCCN2C(=O)C(=O)C(C)(C)CC)c1`, the cytotoxicity call is “active”.
The entry for `Nc1ccn(C2OC(CO)C(O)C2O)c(=O)n1` (stereo not given) is “inactive”; for `C[C@H]1CCCCO[C@H](CN(C)Cc2ccc(Cl)c(Cl)c2)[C@@H](C)CN([C@@H](C)CO)C(=O)c2cc(NS(=O)(=O)c3ccccc3)ccc2O1` it is “active”; for `C[C@@H]1CN([C@H](C)CO)C(=O)c2cccc(NS(=O)(=O)c3ccc(F)cc3)c2O[C@@H]1CN(C)Cc1ccc(-c2ccccc2)cc1` it is “inactive”.
To `COCC#Cc1ccc2c(c1)O[C@H](CN(C)C(=O)Nc1ccccc1F)[C@@H](C)CN([C@H](C)CO)S2(=O)=O` belongs “inactive”; to `C[C@H](CO)N1C[C@H](C)[C@H](CN(C)CC2CC2)Oc2ccc(NS(=O)(=O)c3ccc(F)cc3)cc2C1=O`, “inactive”.
To `C[C@@H]1CCCCO[C@H](CN(C)Cc2ccc(Cl)c(Cl)c2)[C@H](C)CN([C@@H](C)CO)C(=O)c2cc(NC(=O)Nc3ccc4c(c3)OCO4)ccc2O1` belongs “active”; to `Cc1noc(C)c1S(=O)(=O)Nc1ccc2c(c1)C(=O)N([C@H](C)CO)C[C@H](C)[C@@H](CN(C)Cc1ccccc1)OCCCC[C@@H](C)O2`, “inactive”.
On to `COc1cc(C2c3cc4c(cc3C(OC3OC5COC(C)OC5C(O)C3O)C3COC(=O)C23)OCO4)cc(OC)c1O` (stereo not given), for which the cytotoxicity call is “inactive”.
To `C[C@H]1CN([C@@H](C)CO)C(=O)Cc2cc(NC(=O)C3CC3)ccc2O[C@@H]1CN(C)Cc1ccc2c(c1)OCO2` belongs “inactive”; to `C[C@H](CO)N1C[C@H](C)[C@@H](CN(C)Cc2cccc(C(=O)O)c2)Oc2ncc(C#CC(C)(C)O)cc2C1=O`, “inactive”; to `C[C@H](CO)N1C[C@H](C)[C@H](CN(C)C(=O)Nc2ccc3c(c2)OCO3)Oc2cc(C#Cc3cccnc3)ccc2S1(=O)=O`, “inactive”.
To `C[C@H]1CCCCO[C@H](CN(C)S(=O)(=O)c2cn(C)cn2)[C@@H](C)CN([C@@H](C)CO)C(=O)c2cc(NS(=O)(=O)c3ccc(F)cc3)ccc2O1` belongs “inactive”; to `CNS(=O)(=O)c1ccc(Cl)c(C(N)=O)c1`, “inactive”; to `COc1ccccc1C#Cc1ccc2c(c1)O[C@@H](CN(C)Cc1ccncc1)[C@@H](C)CN([C@@H](C)CO)S2(=O)=O`, “inactive”.
To `C[C@@H]1CN([C@H](C)CO)C(=O)c2cc(NC(=O)Cc3ccccc3)ccc2O[C@@H](C)CCCCO[C@@H]1CN(C)Cc1ccc(C(=O)O)cc1` belongs “inactive”.
On to `Cc1ccc(CSc2ncc(C(F)(F)F)cc2Cl)cc1`, for which the cytotoxicity call is “inactive”.
To `Cn1cnc(=O)c2ccccc21` belongs “inactive”; to `CCOc1ccn(-c2ccc(F)cc2)c(=O)c1C(=O)Nc1ccc(Oc2ccnc(N)c2Cl)c(F)c1`, “inactive”.
The entry for `COc1cc([C@@H]2c3cc4c(cc3[C@@H](O[C@@H]3O[C@@H]5CO[C@@H](C)O[C@H]5[C@H](O)[C@H]3O)[C@H]3COC(=O)[C@H]23)OCO4)cc(OC)c1O` is “active”; for `CCS(=O)(=O)N1CC[C@]2(CC1)CN([C@@H](CO)c1[nH]c3cc(ccc3c12)OC)C(=O)Cc1ccccn1` it is “inactive”.
To `COc1ccc(CN(C)C[C@@H]2Oc3ccc(NC(=O)Nc4ccc(C(F)(F)F)cc4)cc3C(=O)N([C@@H](C)CO)C[C@H]2C)cc1` belongs “active”.
Turning to `NCCc1cc2nc(-c3ccncc3)ccn2n1`, the cytotoxicity call is “inactive”.
The entry for `C[C@@H]1CN([C@@H](C)CO)C(=O)c2cc(NC(=O)C3CCCCC3)ccc2O[C@@H](C)CCCCO[C@H]1CN(C)Cc1ccc(C(F)(F)F)cc1` is “active”; for `COc1ccc(S(=O)(=O)Nc2ccc3c(c2)[C@@H]2C[C@@H](CC(=O)NCC4CC4)O[C@H](CO)[C@@H]2O3)cc1` it is “inactive”.
To `C[C@@H]1CN([C@@H](C)CO)C(=O)c2cc(C#Cc3ccccc3)cnc2O[C@H]1CN(C)S(=O)(=O)c1ccccc1F` belongs “active”; to `Brc1ccc2nc(N3CCCN(Cc4ccccc4)CC3)nc(NC3CCN(Cc4ccccc4)CC3)c2c1`, “active”; to `O=C(CCCCCCC(=O)Nc1ccc([C@H]2O[C@@H](CSc3ccccn3)C[C@H](c3ccccc3)O2)cc1)NO`, “inactive”.
To `COc1ccccc1C(=O)Nc1ccc2c(c1)C(=O)N(C)[C@H]1CC[C@H](CC(=O)NCc3ccc(Cl)c(Cl)c3)O[C@@H]1CO2` belongs “active”; to `C[C@H]1CN([C@@H](C)CO)C(=O)c2cccc(NC(=O)Nc3ccc4c(c3)OCO4)c2O[C@@H]1CN(C)S(C)(=O)=O`, “inactive”.
For `CO[C@H](CN(C)S(=O)(=O)c1ccc(C)cc1)[C@@H](C)CN([C@@H](C)CO)S(=O)(=O)c1cccc(Cl)c1`, the cytotoxicity call was “inactive”.
To `COc1ccc(-c2cnc3c(c2)C(=O)N([C@H](C)CO)C[C@H](C)[C@@H](CN(C)C(=O)Cc2ccccn2)O3)cc1` belongs “inactive”; to `COc1ccc([C@@H]2CC=CC[C@@H](C)Oc3ccccc3C(=O)N(C)[C@H](Cc3ccccc3)C(=O)N2)c(OC)c1`, “inactive”; to `O=C(NCc1ccccc1)C1=C[C@H](c2ccc3c(c2)Cc2ccccc2-3)C[C@H](OCc2ccc(CO)cc2)O1`, “inactive”.
To `Cc1noc(C)c1NC(=O)Nc1ccc2c(c1)C(=O)N([C@H](C)CO)C[C@H](C)[C@H](CN(C)C(=O)Cc1ccccc1)OCCCC[C@H](C)O2` belongs “inactive”; to `CN(C)CCCNC(=O)C[C@@H]1CC[C@H]2[C@@H](COc3ccc(NS(C)(=O)=O)cc3C(=O)N2C)O1`, “inactive”; to `C[C@@H]1CN([C@H](C)CO)C(=O)c2cc(NS(=O)(=O)c3cn(C)cn3)ccc2O[C@H]1CN(C)C(=O)NC1CCCCC1`, “inactive”.
The entry for `C[C@H]1CN([C@@H](C)CO)C(=O)c2cccc(NC(=O)Nc3ccc(C(F)(F)F)cc3)c2O[C@H]1CN(C)Cc1ccc(-c2ccccc2)cc1` is “inactive”.
Regarding `C[C@@H]1CN([C@@H](C)CO)C(=O)c2c(c3ccccc3n2C)-c2ccccc2CO[C@H]1CN(C)S(=O)(=O)c1ccc(C(F)(F)F)cc1`, the cytotoxicity call is “inactive”.
Take `COc1ccc(NC(=O)N(C)C[C@@H]2Oc3ccc(NS(=O)(=O)c4c(C)noc4C)cc3C(=O)N([C@@H](C)CO)C[C@H]2C)cc1`: the cytotoxicity call was “inactive”.
The entry for `Cc1ccc(S(=O)(=O)N(C)C[C@H]2Oc3ccc(NS(=O)(=O)c4cccs4)cc3C(=O)N([C@@H](C)CO)C[C@H]2C)cc1` is “inactive”; for `COc1ccc(NC(=O)N(C)C[C@@H]2OCCCC[C@H](C)Oc3ccc(NS(=O)(=O)c4ccc(Cl)cc4)cc3C(=O)N([C@H](C)CO)C[C@@H]2C)cc1` it is “inactive”.
The entry for `CN1CCN(C(=O)C[C@H]2CC[C@H]3[C@@H](COC[C@H](O)CN3C(=O)Nc3ccc4c(c3)OCO4)O2)CC1` is “inactive”; for `CC(C)[Si](C#C[Si](C(C)C)(C(C)C)C(C)C)(O[C@H](C)c1cn(Cc2cccc(Cl)c2)nn1)C(C)C` it is “inactive”; for `O=C(O)CCCN=C1NC(=O)CC(=O)N1` it is “inactive”.
Take `C[C@H](CO)N1C[C@H](C)[C@@H](CN(C)Cc2ccc(Oc3ccccc3)cc2)Oc2c(NC(=O)Nc3cccc4ccccc34)cccc2C1=O`: the cytotoxicity call is “active”.
The entry for `COc1ccc(S(=O)(=O)Nc2ccc3c(c2)C(=O)N([C@H](C)CO)C[C@@H](C)[C@H](CN(C)Cc2ccc(-c4ccccc4)cc2)O3)cc1` is “inactive”; for `C[C@H]1CCCCO[C@H](CN(C)Cc2ccc(Cl)c(Cl)c2)[C@@H](C)CN([C@@H](C)CO)C(=O)c2cc(NC(=O)Nc3ccc(F)cc3)ccc2O1` it is “active”; for `C[C@@H]1CCCCO[C@@H](CN(C)C(=O)Nc2ccc(C(F)(F)F)cc2)[C@H](C)CN([C@@H](C)CO)C(=O)c2cc(NS(=O)(=O)c3ccc(F)cc3)ccc2O1` it is “active”.
As for `COc1ccccc1CNC(=O)C[C@H]1C[C@H]2c3cc(NC(=O)Cc4ccncc4)ccc3O[C@H]2[C@H](CO)O1`, the cytotoxicity call was “inactive”.
The entry for `C=CCC[C@@H](Cc1ccc(F)cc1)C(=O)OC[C@@H](Cc1c[nH]c2ccccc12)NC(=O)[C@@H](CC=C)CC(=O)N(CCO)Cc1ccccc1` is “active”; for `O=c1c(O)c(-c2ccc(O)c(O)c2)oc2c(O[C@@H]3O[C@H](CO)[C@H](O)[C@@H](O)[C@H]3O)c(O)cc(O)c12` it is “active”; for `C[C@@H]1CN([C@@H](C)CO)C(=O)c2cc(NC(=O)Nc3ccccc3)ccc2O[C@@H](C)CCCCO[C@@H]1CN(C)C(=O)NC1CCCCC1` it is “inactive”.
For the compound `COc1ccccc1NC(=O)N(C)C[C@H]1Oc2ncc(C#CCN(C)C)cc2C(=O)N([C@H](C)CO)C[C@@H]1C`, the cytotoxicity call is “inactive”.
To `CNC[C@@H]1Oc2ccc(NS(=O)(=O)c3cn(C)cn3)cc2CC(=O)N([C@H](C)CO)C[C@@H]1C` belongs “inactive”; to `C[C@H]1CCCCO[C@H](CN(C)CC2CCCCC2)[C@@H](C)CN([C@@H](C)CO)C(=O)c2cc(NS(=O)(=O)c3ccc(Cl)cc3)ccc2O1`, “inactive”; to `Cc1ccc(C(=O)c2ccc(Oc3ccccc3)cc2)cc1`, “inactive”.
The entry for `COc1ccc(CN(C)C[C@H]2Oc3ccc(NS(C)(=O)=O)cc3CC(=O)N([C@H](C)CO)C[C@@H]2C)cc1` is “inactive”.
To `C[C@@H]1CN([C@@H](C)CO)C(=O)c2cc(NC(=O)C3CCCCC3)ccc2O[C@@H](C)CCCCO[C@H]1CN(C)CC1CCCCC1` belongs “active”; to `C[C@@H]1CN([C@H](C)CO)C(=O)c2cc(NC(=O)Nc3ccc4c(c3)OCO4)ccc2O[C@@H](C)CCCCO[C@H]1CN(C)Cc1ccc(Cl)c(Cl)c1`, “active”; to `C[C@@H]1CN([C@H](C)CO)C(=O)c2cc(NC(=O)CCN3CCOCC3)ccc2O[C@H]1CN(C)S(=O)(=O)c1ccc(F)cc1`, “inactive”.
Turning to `S=C(Nc1ccccc1)Nc1ccc2c(c1)oc1ccccc12`, the cytotoxicity call is “inactive”.
Take `C[C@@H]1CN([C@@H](C)CO)C(=O)Cc2cc(NC(=O)CCCCCC(=O)Nc3ccccc3N)ccc2O[C@@H]1CN(C)C(=O)Nc1cccc2ccccc12`: the cytotoxicity call was “inactive”.
